Test results from the supplement of paper PMC10646978.
± gives the standard deviation.

Experiments:
Conditions in all cases: modulator concentration 10 µM
[1] = test system: RAW-Dual (murine macrophage reporter line); assay: NF-kB reporter (SEAP) activity fold change vs agonist alone; higher = enhanced NF-kB activity
Outline: (§1)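 Compound reached 10 μM final in each well by pin transfer, onto RAW-Dual murine macrophage reporter cells seeded at 50 000 per well in 384-well plates. After 1 hour at 37 °C, the cells were stimulated overnight with a PRR agonist. SEAP in the supernatant was read with QUANTI-Blue at 620 nm absorbance for NF-κB, and Lucia luciferase was read with QUANTI-Luc luminescence for IRF. Each signal was turned into fold change against the mean agonist-only control on the same plate, and two replicate plates were averaged with propagated errors.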

[2] = test system: RAW-Dual (murine macrophage reporter line); assay: IRF reporter (Lucia luciferase) activity fold change vs agonist alone; higher = enhanced IRF activity
Outline: as §1

[3] = test system: RAW-Dual (murine macrophage reporter line); assay: viability score (confluency relative to resting cells, overnight) (fraction); higher = more viable, active = viable (0.7 or more)
Outline: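 Compound was added at a final 10 μM to RAW-Dual macrophages in 384-well plates and left overnight. Confluency was imaged with IncuCyte, and two masks were generated in IncuCyte software over all imaged wells. Each viability score is confluency relative to resting cells, and a compound met the cutoff only when both masks were above 70% of resting cells.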

[4] = agonist: CpG ODN 1826 0.5 ug/mL

| Structure (SMILES) | NF-kB reporter [1, 4] | NF-kB reporter ([1]; agonist: LPS 0.1 ug/mL) | NF-kB reporter ([1]; agonist: MPLA […]) | IRF reporter ([2]; agonist: 3'3'-cGAMP 10 ug/mL) | IRF reporter ([2]; agonist: LPS 0.1 ug/mL) | IRF reporter ([2]; agonist: MPLA […]) | viability score [3] |
| --- | --- | --- | --- | --- | --- | --- | --- |
| O=C(C=Cc1cc([N+](=O)[O-])ccc1O)c1ccc(Cl)cc1 | 0.614 ± 0.052 | 0.81 ± 0.046 | 1.26 ± 0.21 | 0.496 ± 0.023 | 1.28 ± 0.074 | 1.25 ± 0.11 | 0.983 (active) |
| O=C(CCn1cnc2ccccc2c1=O)NCC1CCCN1c1ccccc1 (stereo not drawn) | 1.05 ± 0.054 | 1 ± 0.086 | 0.987 ± 0.046 | 0.983 ± 0.053 | 1.3 ± 0.086 | 1.2 ± 0.14 | 0.995 (active) |
| Cl.O=C(c1ccc(OCCN2CCCCC2)cc1)c1c(-c2ccc(O)cc2)sc2cc(O)ccc12 | 0.106 ± 0.015 | 1.14 ± 0.27 | 2.12 ± 0.12 | 0.55 ± 0.023 | 0.901 ± 0.24 | 1.5 ± 0.18 | 0.254 (inactive) |
| CC1=C(C(=O)OCCN(Cc2ccccc2)c2ccccc2)C(c2cccc([N+](=O)[O-])c2)C(P2(=O)OCC(C)(C)CO2)=C(C)N1 (stereo not drawn) | 0.86 ± 0.2 | 0.475 ± 0.024 | 0.543 ± 0.034 | 0.555 ± 0.028 | 0.917 ± 0.15 | 0.736 ± 0.074 | 1 (active) |
| O=C(CSc1ccc(F)cc1)N1CCn2nc3c(c2C1)CCC3 | 1.39 ± 0.087 | 1.01 ± 0.1 | 1.05 ± 0.056 | 1.03 ± 0.11 | 1.03 ± 0.064 | 1.03 ± 0.12 | 1 (active) |
| CNCC[C@H](Oc1cccc2ccccc12)c1cccs1 | 0.087 ± 0.0072 | 0.8 ± 0.08 | 1.08 ± 0.058 | 0.262 ± 0.019 | 1.02 ± 0.2 | 1.01 ± 0.27 | 0.333 (inactive) |
| COC1(CNC(=O)C2CCN(S(C)(=O)=O)CC2)CCSC1 (stereo not drawn) | 0.879 ± 0.04 | 0.875 ± 0.076 | 1.07 ± 0.1 | 0.946 ± 0.074 | 1.08 ± 0.15 | 1.22 ± 0.34 | 0.97 (active) |
| CC(=NN1CCN(Cc2cccc3ccccc23)CC1)c1ccc(O)cc1 | 0.841 ± 0.062 | 0.886 ± 0.079 | 0.988 ± 0.026 | 0.849 ± 0.031 | 0.946 ± 0.1 | 0.963 ± 0.14 | 0.996 (active) |
| CCCC(=O)Nc1ccc(N2CCCCC2)cc1 | 0.833 ± 0.067 | 0.901 ± 0.046 | 0.979 ± 0.09 | 0.895 ± 0.043 | 1.48 ± 0.1 | 1.65 ± 0.17 | 0.985 (active) |
| CC(C)(C)C1CCc2c(sc(NC(=O)c3cccs3)c2C(=O)N2CCCC2)C1 (stereo not drawn) | 0.93 ± 0.073 | 1.06 ± 0.061 | 0.993 ± 0.13 | 0.984 ± 0.027 | 1.14 ± 0.12 | 1.03 ± 0.068 | 1.01 (active) |
| COCCOC(=O)C1=C(C)NC(=O)NC1c1cc(OC)c(OC)c(OC)c1 (stereo not drawn) | 0.937 ± 0.064 | 1.02 ± 0.062 | 0.913 ± 0.069 | 0.956 ± 0.032 | 1.2 ± 0.15 | 1.08 ± 0.14 | 0.995 (active) |
| CN(C)C/C=C/C(=O)Nc1cc2c(Nc3ccc(F)c(Cl)c3)ncnc2cc1O[C@H]1CCOC1.O=C(O)/C=C\C(=O)O.O=C(O)/C=C\C(=O)O | 0.365 ± 0.017 | 0.661 ± 0.089 | 0.613 ± 0.034 | 0.418 ± 0.026 | 0.795 ± 0.17 | 0.855 ± 0.3 | 0.999 (active) |
| COc1ccc(C(=O)Nc2sc3c(c2C(N)=O)CCC(C)C3)c(OC)c1 (stereo not drawn) | 1.09 ± 0.11 | 1.08 ± 0.067 | 0.947 ± 0.058 | 0.907 ± 0.068 | 1.5 ± 0.2 | 1.22 ± 0.11 | 1.01 (active) |
| O=C1CCCc2nn(-c3ccccc3)nc21 | 1.02 ± 0.086 | 1.05 ± 0.14 | 1.09 ± 0.12 | 1 ± 0.049 | 1.17 ± 0.14 | 1.21 ± 0.19 | 1.03 (active) |
| COc1ncc(-c2ccc3nccc(-c4ccnnc4)c3c2)cc1NS(=O)(=O)c1ccc(F)cc1F | 1.56 ± 0.067 | 1.79 ± 0.14 | 3.01 ± 0.16 | 0.389 ± 0.051 | 1.2 ± 0.1 | 2.66 ± 0.33 | 0.33 (inactive) |
| CC(C)(C)C1CCc2c(sc(NC(=O)c3ccc(F)cc3)c2C(N)=O)C1 (stereo not drawn) | 0.981 ± 0.16 | 0.999 ± 0.12 | 1 ± 0.13 | 0.914 ± 0.041 | 1.24 ± 0.3 | 1.24 ± 0.21 | 0.56 (inactive) |
| O=C(OCCN1CCCCC1)c1ccc(O)cc1 | 1.01 ± 0.081 | 1.06 ± 0.07 | 1.03 ± 0.04 | 1.08 ± 0.077 | 1.03 ± 0.047 | 1.07 ± 0.18 | 1 (active) |
| Cc1cc(=O)nc(SCCc2ccccc2)[nH]1 | 1.13 ± 0.11 | 1.27 ± 0.082 | 1.15 ± 0.041 | 0.952 ± 0.079 | 1.06 ± 0.053 | 1.2 ± 0.091 | 0.687 (inactive) |
| O=[N+]([O-])c1ccc(-n2cccc2C=NNc2nc(N3CCOCC3)nc(N3CCOCC3)n2)cc1 | 0.961 ± 0.42 | 1.09 ± 0.085 | 1.14 ± 0.13 | 0.691 ± 0.022 | 0.999 ± 0.1 | 1.25 ± 0.16 | 1 (active) |
| O=[N+]([O-])c1ccccc1S(=O)(=O)N1CCCC1 | 0.974 ± 0.11 | 1.06 ± 0.065 | 0.907 ± 0.055 | 0.921 ± 0.042 | 1.34 ± 0.087 | 1.23 ± 0.25 | 1.01 (active) |
| CC(=O)O.CCN(CC)CC#CC1(O)CCCCC1 | 0.854 ± 0.083 | 0.981 ± 0.058 | 0.914 ± 0.059 | 0.902 ± 0.078 | 1.21 ± 0.14 | 1.06 ± 0.07 | 1.01 (active) |
| O=C(NN=Cc1c(O)ccc2ccccc12)c1[nH]ncc1I | 1.93 ± 0.15 | 1.24 ± 0.081 | 1.4 ± 0.063 | 0.491 ± 0.021 | 1.32 ± 0.076 | 1.3 ± 0.094 | 0.906 (active) |
| CC(O)Cn1cnc2c1c(=O)n(C)c(=O)n2C (stereo not drawn) | 1.06 ± 0.082 | 1.06 ± 0.065 | 1.01 ± 0.036 | 0.99 ± 0.07 | 0.972 ± 0.11 | 0.957 ± 0.11 | 0.998 (active) |
| Cn1c(=O)cc(N2CCC[C@@H](N)C2)n(Cc2cc(F)ccc2C#N)c1=O.O=C(O)CCC(=O)O | 0.0816 ± 0.0048 | 0.119 ± 0.014 | 0.376 ± 0.039 | 0.0243 ± 0.0016 | 0.262 ± 0.076 | 0.205 ± 0.069 | 0.128 (inactive) |
